Reference: the supplement of paper PMC12350171
Where a name gives a salt, the structure may show the parent alone.

Experiments:
Settings in all cases: 20 µM
[1] = test system: Salmonella enterica typhimurium; experiment: growth AUC normalised to DMSO control (fraction of control); higher = less growth inhibition, active = hit call of the paper
How it was run: (§1)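 Hemin and NAD were added to the medium for Haemophilus parainfluenzae. All pathogens, after two anaerobic passages, were inoculated at a starting OD578 of 0.01 into pre-reduced mGAM plates with 20 μM compound and 1% DMSO under breathable seals, and OD578 was read hourly for 24 h in three biological replicates. AUC of each growth curve was obtained with the trapezoidal rule up to the exponential-to-stationary transition and normalised to DMSO controls from the same plate.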

[2] = test system: Shigella flexneri; experiment: as above
How it was run: as §1

[3] = test system: Vibrio cholerae; experiment: as above
How it was run: as §1

[4] = test system: Yersinia pseudotuberculosis; experiment: as above
How it was run: as §1

[5] = test system: P. vulgatus RND KO; experiment: growth AUC normalised to DMSO control (median) (fraction of control); higher = less growth inhibition, active = hit call of the paper
How it was run: (§2)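 Anaerobic growth was tracked hourly at OD578 for 24 h in 96-well plates of mGAM seeded at OD578 0.01 with each approved-drug library compound at 20 μM and 1% DMSO. Strains had first been passaged twice overnight without oxygen. Three biological replicates were run. The reported median is the area under the curve, calculated by the trapezoidal rule on curves truncated at entry into stationary phase and normalised to vehicle wells on the same plate.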

[6] = test system: P. vulgatus WT; experiment: as above
How it was run: as §2

[7] = test system: S. enterica typhimurium WT; experiment: as above
How it was run: as §2

[8] = test system: S. enterica typhimurium tolC KO; experiment: as above
How it was run: as §2

Measured: growth AUC normalised to DMSO control
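For growth AUC normalised to DMSO control (median) in this document: active when median AUC fell below 0.1.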

OCCN1C[C@H](O)[C@@H](O)[C@H](O)[C@H]1CO [Miglitol]
inactive: [1] 0.991 | [2] 0.971 | [3] 0.986 | [4] 0.991 | [5] 1 | [6] 0.995 | [7] 1.01 | [8] 0.988

O=C1NCCN1CCN1CCC(c2cn(-c3ccc(F)cc3)c3ccc(Cl)cc23)CC1 [Sertindole]
inactive: [1] 1.02 | [2] 1.04 | [3] 1.02 | [4] 1.01 | [5] 0.833 | [6] 0.905 | [7] 1 | [8] 0.949

NS(=O)(=O)c1cc(C(=O)O)c(NCc2ccco2)cc1Cl [Furosemide]
inactive: [1] 0.996 | [2] 1.01 | [3] 1.01 | [4] 1.01 | [5] 1.05 | [6] 1.06 | [7] 1.02 | [8] 1.02

C=CCN1CCCC1CNC(=O)c1cc2nn[nH]c2cc1OC (centres undefined) [Alizapride hydrochloride]
inactive: [1] 1 | [2] 1 | [3] 1.01 | [4] 0.996 | [5] 0.998 | [6] 1 | [7] 1.02 | [8] 1

COc1cc2nc(N3CCN(C(=O)C4COc5ccccc5O4)CC3)nc(N)c2cc1OC (centres undefined) [Doxazosin mesylate]
inactive: [1] 0.974 | [2] 0.985 | [3] 0.942 | [4] 0.996 | [5] 0.949 | [6] 0.916 | [7] 0.994 | [8] 0.952

COc1cc(C(=O)OCCCN2CCCN(CCCOC(=O)c3cc(OC)c(OC)c(OC)c3)CC2)cc(OC)c1OC [Dilazep dihydrochloride]
inactive: [1] 1 | [2] 1.03 | [3] 1.01 | [4] 0.989 | [5] 0.993 | [6] 0.989 | [7] 1 | [8] 0.978

Cc1ccc(C)c(OCCCC(C)(C)C(=O)O)c1 [Gemfibrozil]
inactive: [1] 0.997 | [2] 0.972 | [3] 0.983 | [4] 1 | [5] 0.969 | [6] 0.972 | [7] 1 | [8] 0.977

COc1cc2nc(N(C)CCCNC(=O)C3CCCO3)nc(N)c2cc1OC (centres undefined) [Alfuzosin hydrochloride]
inactive: [1] 1.01 | [2] 1.03 | [3] 1.06 | [4] 0.978 | [5] 1.02 | [6] 1.08 | [7] 1.01 | [8] 1.01

Cc1oncc1C(=O)Nc1ccc(C(F)(F)F)cc1 [Leflunomide]
inactive: [1] 0.989 | [2] 0.988 | [3] 0.914 | [4] 1 | [5] 0.957 | [6] 1 | [7] 0.996 | [8] 0.896

CNCCCC1c2ccccc2C=Cc2ccccc21 [Protriptyline hydrochloride]
inactive: [1] 0.973 | [2] 1 | [3] 0.997 | [4] 1 | [5] 0.913 | [6] 0.882 | [7] 0.996 | [8] 0.951

Clc1ccc(COC(Cn2ccnc2)c2ccc(Cl)cc2Cl)c(Cl)c1 (centres undefined) [Miconazole]
inactive: [1] 0.997 | [2] 1.01 | [3] 0.995 | [4] 1.03 | [5] 0.938 | [6] 0.927 | [7] 0.993 | [8] 0.98

CCCOc1cc(N)ccc1C(=O)OCCN(CC)CC [Propoxycaine hydrochloride]
inactive: [1] 1.02 | [2] 1.04 | [3] 1.07 | [4] 1.02 | [5] 1.01 | [6] 1.05 | [7] 0.997 | [8] 0.996

COc1ccc(CC(C)NCC(O)c2ccc(O)c(NC=O)c2)cc1 (centres undefined) [Formoterol fumarate]
inactive: [1] 1.01 | [2] 1.07 | [3] 0.995 | [4] 1.05 | [5] 1.01 | [6] 1.02 | [7] 1.01 | [8] 0.998

CN1CCN(c2c(F)cc3c(=O)c(C(=O)O)cn4c3c2SCC4)CC1 [Rufloxacin]
active: [1] 0.006 | [2] 0.0254 | [3] 0.0252 | [4] 0.0274 | [7] 0.0284 | [8] 0.00853
inactive: [5] 0.63 | [6] 0.47

Cc1cc(-c2ccccc2)nnc1NCCN1CCOCC1 [Minaprine dihydrochloride]
inactive: [1] 0.997 | [2] 1.01 | [3] 1.02 | [4] 1 | [5] 1 | [6] 0.998 | [7] 1 | [8] 0.998

CC(=O)O[C@]1(C(C)=O)CC[C@H]2[C@@H]3C=C(Cl)C4=CC(=O)CC[C@]4(C)[C@H]3CC[C@@]21C [Chlormadinone acetate]
inactive: [1] 0.989 | [2] 0.993 | [3] 1 | [4] 1 | [5] 0.945 | [6] 0.977 | [7] 0.998 | [8] 0.981

O=C(NCCN1CCOCC1)c1ccc(Cl)cc1 [Moclobemide]
inactive: [1] 0.981 | [2] 0.961 | [3] 0.957 | [4] 1.01 | [5] 0.994 | [6] 0.987 | [7] 0.998 | [8] 0.996

CC(COc1ccccc1)NC(C)C(O)c1ccc(O)cc1 (centres undefined) [Isoxsuprine hydrochloride]
inactive: [1] 0.979 | [2] 0.989 | [3] 1 | [4] 0.989 | [5] 1.02 | [6] 1.01 | [7] 0.998 | [8] 1

CCN(CC)CCOC(=O)C(c1ccccc1)c1ccccc1 [Adiphenine hydrochloride]
inactive: [1] 0.974 | [2] 0.99 | [3] 1.01 | [4] 1 | [5] 1.03 | [6] 1.03 | [7] 0.995 | [8] 1

CN(C)CCN(Cc1cccs1)c1ccccn1 [Methapyrilene hydrochloride]
inactive: [1] 0.977 | [2] 0.972 | [3] 0.995 | [4] 0.994 | [5] 1.01 | [6] 0.995 | [7] 1 | [8] 0.985

OC(CCN1CCCCC1)(c1ccccc1)C1CCCCC1 (centres undefined) [Trihexyphenidyl-D,L hydrochloride]
inactive: [1] 1 | [2] 0.996 | [3] 0.961 | [4] 1.02 | [5] 1.02 | [6] 1.04 | [7] 1.01 | [8] 0.986

CN(C)CCN(Cc1ccc(Cl)cc1)c1ccccn1 [Chloropyramine hydrochloride]
inactive: [1] 0.97 | [2] 1.03 | [3] 0.977 | [4] 1.02 | [5] 1.07 | [6] 1.05 | [7] 0.988 | [8] 0.953

CCOC(=O)[N-]c1c[n+](N2CCOCC2)no1 [Molsidomine]
inactive: [1] 1.02 | [2] 1.02 | [3] 1.03 | [4] 1.01 | [5] 0.999 | [6] 0.991 | [7] 1 | [8] 1.01

CCOC(=O)[C@@](C)(N)Cc1ccc(O)c(O)c1 [Methyldopate hydrochloride]
inactive: [1] 0.999 | [2] 1.04 | [3] 1.06 | [4] 1.02 | [5] 0.964 | [6] 1.02 | [7] 1.01 | [8] 1.02

COc1cccc2c1C(=O)c1c(O)c3c(c(O)c1C2=O)C[C@@](O)(C(=O)CO)C[C@@H]3O[C@H]1C[C@H](N)[C@H](O)[C@H](C)O1 [Doxorubicin hydrochloride]
inactive: [2] 0.932 | [3] 0.998 | [5] 0.948 | [6] 0.966 | [7] 0.986
active: [1] 0.942 | [4] 0.906 | [8] 0.0132

Cc1cc2cc3c(C)cc(=O)oc3c(C)c2o1 [Trioxsalen]
inactive: [1] 0.994 | [2] 1.03 | [3] 0.996 | [4] 0.995 | [5] 1.03 | [6] 1.02 | [7] 0.996 | [8] 0.955

Nc1ccccc1S(N)(=O)=O [o-Sulfanilamide]
inactive: [1] 0.993 | [2] 0.971 | [3] 0.988 | [4] 0.99 | [5] 1.01 | [6] 1.01 | [7] 1.01 | [8] 1

CN1CCCN=C1/C=C/c1cccs1 [Pyrantel tartrate]
inactive: [1] 0.999 | [2] 0.995 | [3] 1.01 | [4] 1.01 | [5] 1.01 | [6] 0.982 | [7] 1.01 | [8] 1

O=c1[nH]c(=O)n([C@H]2C[C@H](O)[C@@H](CO)O2)cc1I [Idoxuridine]
inactive: [3] 0.992 | [4] 0.984 | [5] 1.01 | [6] 1.05 | [7] 0.936 | [8] 0.933
active: [1] 0.909 | [2] 0.861

CCN(CC)Cc1cc(Nc2ccnc3cc(Cl)ccc23)ccc1O [Amodiaquine dihydrochloride dihydrate]
inactive: [1] 0.974 | [2] 1.02 | [3] 1 | [4] 0.966 | [5] 1 | [6] 0.961 | [7] 0.982 | [8] 1

O=C1NCN(c2ccccc2)C12CCN(CCCC(c1ccc(F)cc1)c1ccc(F)cc1)CC2 [Fluspirilene]
inactive: [1] 1.04 | [2] 1.01 | [3] 1.04 | [4] 1.01 | [5] 1 | [6] 1.01 | [7] 1.02 | [8] 0.988

C=CC[N@@+]12CC[C@@]34c5ccccc5N5/C=C6/[C@H]7C[C@H]8[C@@]9(CC[N@@+]8(CC=C)C/C7=C/CO)c7ccccc7N(/C=C(/[C@@H](C[C@@H]31)/C(=C\CO)C2)[C@H]54)[C@@H]69 [Alcuronium chloride]
inactive: [1] 0.94 | [2] 1 | [3] 1.09 | [4] 1.03 | [5] 1.05 | [6] 1.06 | [7] 1.01 | [8] 1

CN1CCC(=C2c3ccccc3CC(=O)c3sccc32)CC1 [Ketotifen fumarate]
inactive: [1] 1.01 | [2] 0.999 | [3] 0.985 | [4] 1.01 | [5] 0.979 | [6] 0.997 | [7] 1.01 | [8] 0.999
